Reference: PubChem BioAssay (EPA / NIEHS)
The source made the active and inactive calls. Rule for the calls: active = hit-call score of the fitted dose curve at least 0.9, where 1 is the maximum; inactive = score below 0.9.

What was measured:
Conditions in all cases: mRNA level, 48 h; actives raise or lower the signal
[1] = read-out: Ezrin (EZR), EZR (gene 7430); test: LTEA_HepaRG_EZR: Life Technologies and Expression Analysis (LTEA) Assay for Ezrin (EZR) using HepaRG (AID 2283491)
In short: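 Gain or loss of EZR mRNA is scored relative to 0.5% DMSO in human HepaRG cultures treated 48 h with test chemicals in duplicate, eight half-log concentrations from 100 uM.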

[2] = read-out: Cytochrome P450 3A7 (Homo sapiens) (UniProt P24462); test: LTEA_HepaRG_CYP3A7: Life Technologies and Expression Analysis (LTEA) Assay for CYP3A7 using HepaRG (AID 2283492)
In short: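 Differentiated HepaRG cells in serum-free induction medium exposed 48 h in duplicate to 8-point half-log series from 100 uM top in 0.5% DMSO. CYP3A7 mRNA by qRT-PCR, normalized to ACTB/GAPDH/POLR2A, bidirectional fit versus DMSO.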

CYP3A5 (gene 1577) = test: LTEA_HepaRG_CYP3A5: Life Technologies and Expression Analysis (LTEA) Assay for CYP3A5 using HepaRG (AID 2283493)
In short: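 Human HepaRG hepatic cells receive 48 h chemical treatment at eight concentrations (half-log steps from 100 uM) in 0.5% DMSO. Expression of CYP3A5 is quantified by Fluidigm qRT-PCR and normalized to three reference genes.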

[3] = read-out: Fatty Acid-Binding Protein 1 (FABP1), FABP1 (gene 2168); test: LTEA_HepaRG_FABP1: Life Technologies and Expression Analysis (LTEA) Assay for Fatty Acid-Binding Protein 1 (FABP1) using HepaRG (AID 2283494)
In short: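 FABP1 expression by TaqMan qRT-PCR, normalised to three housekeeping genes, in HepaRG cells after 48 h chemical treatment. Eight-point half-log series topping at 100 uM in 0.5% DMSO, duplicates; gain or loss fitted relative to vehicle.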

[4] = read-out: Cytochrome P450 4A22 (Homo sapiens) (UniProt Q5TCH4); test: LTEA_HepaRG_CYP4A22: Life Technologies and Expression Analysis (LTEA) Assay for Cytochrome P450 4A22 (CYP4A22) using HepaRG (AID 2283495)
In short: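 Differentiated HepaRG cells in serum-free induction medium exposed 48 h in duplicate to eight half-log concentrations up to 100 uM in 0.5% DMSO. CYP4A22 mRNA quantified by TaqMan qRT-PCR, normalized to ACTB, GAPDH and POLR2A; bidirectional fit versus DMSO.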

[5] = read-out: Cytochrome P450 7A1 (Homo sapiens) (UniProt P22680); test: LTEA_HepaRG_CYP7A1: Life Technologies and Expression Analysis (LTEA) Assay for Cytochrome P450 7A1 (CYP7A1) using HepaRG (AID 2283496)
In short: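 HepaRG, 48 h exposure, 8-pt half-log series from 100 uM, 0.5% DMSO vehicle, duplicates. Readout: TaqMan qRT-PCR mRNA vs three housekeeping genes; bidirectional curve fit against DMSO baseline.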

[6] = read-out: Glutathione S-Transferase (GSTA2), GSTA2 (gene 2939); test: LTEA_HepaRG_GSTA2: Life Technologies and Expression Analysis (LTEA) Assay for Glutathione S-Transferase (GSTA2) using HepaRG (AID 2283497)
In short: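 GSTA2 transcript levels came from Fluidigm TaqMan qRT-PCR normalized to three housekeeping genes, fitted in both directions against DMSO. HepaRG cultures received chemicals for 48 h in serum-free induction medium (0.5% DMSO), 8 half-log concentrations up to 100 uM, duplicate.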

[7] = read-out: Glutamate-cysteine ligase catalytic (GCLC), GCLC (gene 2729); test: LTEA_HepaRG_GCLC: Life Technologies and Expression Analysis (LTEA) Assay for Glutamate-cysteine ligase catalytic (GCLC) using HepaRG (AID 2283498)
In short: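 Expression by TaqMan qRT-PCR, normalized to three housekeeping genes (ACTB, GAPDH, POLR2A), with up- or down-regulation fitted against DMSO. HepaRG cells dosed in duplicate for 48 h with 8 half-log concentrations up to 100 uM, vehicle 0.5% DMSO.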

[8] = read-out: growth arrest and DNA damage 45 (GADD45G), GADD45G (gene 10912); test: LTEA_HepaRG_GADD45G: Life Technologies and Expression Analysis (LTEA) Assay for growth arrest and DNA damage 45 (GADD45G) using HepaRG (AID 2283499)
In short: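 Differentiated human HepaRG cells, 48 h post-plating, exposed 48 h in serum-free induction medium to 8 half-log concentrations (top 100 uM, 0.5% DMSO) in duplicate. GADD45G mRNA measured by Fluidigm TaqMan qRT-PCR, normalized to ACTB, GAPDH, POLR2A; bidirectional fit versus DMSO.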

[9] = read-out: Glutamate-cysteine ligase regulatory (GCLM), GCLM (gene 2730); test: LTEA_HepaRG_GCLM: Life Technologies and Expression Analysis (LTEA) Assay for Glutamate-cysteine ligase regulatory (GCLM) using HepaRG (AID 2283500)
In short: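 Endpoint is GCLM transcript level by qRT-PCR, normalized to three housekeeping genes, after 48 h chemical exposure of human HepaRG cells (0.5% DMSO vehicle, top 100 uM, half-log dilutions). Fitting was bidirectional relative to DMSO.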

[10] = read-out: Glutathione S-transferase M3 (GSTM3), GSTM3 (gene 2947); test: LTEA_HepaRG_GSTM3: Life Technologies and Expression Analysis (LTEA) Assay for Glutathione S-transferase M3 (GSTM3) using HepaRG (AID 2283501)
In short: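 Differentiated human HepaRG cells were exposed in duplicate for 48 h in serum-free induction medium, 8 points from 100 uM top in half-log steps, 0.5% DMSO. GSTM3 mRNA was measured by TaqMan qRT-PCR, normalized to ACTB, GAPDH and POLR2A; bidirectional fit versus DMSO.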

[11] = read-out: Hypoxia-inducible factor 1-alpha (Homo sapiens) (UniProt Q16665); test: LTEA_HepaRG_HIF1A: Life Technologies and Expression Analysis (LTEA) Assay for Hypoxia-inducible factor 1 (HIF1A) Trancription factor using HepaRG (AID 2283503)
In short: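 HIF1A transcript level read by qRT-PCR (ACTB, GAPDH, POLR2A normalization) after 48 h chemical exposure of HepaRG cultures. Eight half-log concentrations, top 100 uM, 0.5% DMSO vehicle, duplicates; bidirectional curve fit against DMSO baseline.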

[12] = read-out: 3-Hydroxy-3-Methylglutaryl-CoA Synthase 2 (HMGCS2), HMGCS2 (gene 3158); test: LTEA_HepaRG_HMGCS2: Life Technologies and Expression Analysis (LTEA) Assay for 3-Hydroxy-3-Methylglutaryl-CoA Synthase 2 (HMGCS2) using HepaRG (AID 2283504)
In short: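 Human HepaRG cells in serum-free induction medium were exposed in duplicate for 48 h to 8-point half-log series from 100 uM top in 0.5% DMSO. HMGCS2 mRNA measured by TaqMan qRT-PCR, normalised to ACTB, GAPDH, POLR2A; bidirectional fit versus DMSO.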

[13] = read-out: Insulin Like Growth Factor 1 (IGF1), IGF1 (gene 3479); test: LTEA_HepaRG_IGF1: Life Technologies and Expression Analysis (LTEA) Assay for Insulin Like Growth Factor 1 (IGF1) using HepaRG (AID 2283506)
In short: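 Cells are thawed, plated and cultured 48 h, then exposed in duplicate to chemical (highest 100 uM, half-log steps, 0.5% DMSO) for another 48 h. Total RNA is analysed by Fluidigm qRT-PCR for IGF1 expression relative to vehicle.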

[14] = read-out: Intercellular Adhesion Molecule 1 (ICAM1), ICAM1 (gene 3383); test: LTEA_HepaRG_ICAM1: Life Technologies and Expression Analysis (LTEA) Assay for Intercellular Adhesion Molecule 1 (ICAM1) using HepaRG (AID 2283507)
In short: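 Differentiated human HepaRG cells in serum-free induction medium exposed 48 h in duplicate to 8 half-log concentrations (top 100 uM, 0.5% DMSO). ICAM1 mRNA quantified by TaqMan qRT-PCR, normalized to ACTB, GAPDH and POLR2A; bidirectional fitting versus DMSO.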

[15] = read-out: Insulin-like growth factor-binding protein 1 (IGFBP1), IGFBP1 (gene 3484); test: LTEA_HepaRG_IGFBP1: Life Technologies and Expression Analysis (LTEA) Assay for Insulin-like growth factor-binding protein 1 (IGFBP1) using HepaRG (AID 2283508)
In short: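 HepaRG cells, plated 48 h then switched to serum-free induction medium, exposed in duplicate for 48 h to 8-point half-log series from 100 uM in 0.5% DMSO. mRNA measured by qRT-PCR, normalized to ACTB/GAPDH/POLR2A; bidirectional fit versus DMSO.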

[16] = read-out: Interleukin 6 (IL6), IL6 (gene 3569); test: LTEA_HepaRG_IL6: Life Technologies and Expression Analysis (LTEA) Assay for Interleukin 6 (IL6) using HepaRG (AID 2283509)
In short: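 Transcript levels, normalized to three housekeeping genes, were quantified by qRT-PCR after 48 h chemical treatment of HepaRG cells. Eight-point half-log series from 100 uM in 0.5% DMSO, duplicates. Fitted both directions against DMSO baseline.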

[17] = read-out: Interleukin 6 Receptor (IL6R), IL6R (gene 3570); test: LTEA_HepaRG_IL6R: Life Technologies and Expression Analysis (LTEA) Assay for Interleukin 6 Receptor (IL6R) using HepaRG (AID 2283510)
In short: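 Cells were thawed, plated and cultured 48 h, then medium was changed to serum-free induction medium. Chemicals were added in duplicate (100 uM top, half-log steps, 0.5% DMSO) for 48 h. Lysates were analyzed by qRT-PCR for IL6R expression.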

Measured: AC50

Sequence of Hypoxia-inducible factor 1-alpha (Homo sapiens) (Q16665 whole entry, looked up): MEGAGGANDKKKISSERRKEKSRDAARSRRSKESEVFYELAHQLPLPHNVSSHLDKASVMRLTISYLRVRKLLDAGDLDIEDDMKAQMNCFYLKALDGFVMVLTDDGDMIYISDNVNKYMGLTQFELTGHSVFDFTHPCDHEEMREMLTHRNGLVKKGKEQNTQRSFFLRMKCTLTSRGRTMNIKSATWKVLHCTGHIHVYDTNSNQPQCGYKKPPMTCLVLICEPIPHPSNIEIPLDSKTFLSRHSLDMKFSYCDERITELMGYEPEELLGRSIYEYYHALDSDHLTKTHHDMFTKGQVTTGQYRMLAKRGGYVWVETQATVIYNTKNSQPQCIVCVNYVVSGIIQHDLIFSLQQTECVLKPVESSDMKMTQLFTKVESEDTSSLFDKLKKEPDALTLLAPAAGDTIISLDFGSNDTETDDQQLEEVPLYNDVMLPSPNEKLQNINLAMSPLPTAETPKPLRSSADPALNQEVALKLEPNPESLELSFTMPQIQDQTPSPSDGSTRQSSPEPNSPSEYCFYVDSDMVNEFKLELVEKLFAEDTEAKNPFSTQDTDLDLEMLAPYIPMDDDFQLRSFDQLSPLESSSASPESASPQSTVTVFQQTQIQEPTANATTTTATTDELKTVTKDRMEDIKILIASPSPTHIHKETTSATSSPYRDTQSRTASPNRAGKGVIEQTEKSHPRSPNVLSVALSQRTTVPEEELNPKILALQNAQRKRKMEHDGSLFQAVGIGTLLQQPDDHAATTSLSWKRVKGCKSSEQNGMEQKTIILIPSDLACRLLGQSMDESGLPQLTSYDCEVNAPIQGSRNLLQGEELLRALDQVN
Sequence of Cytochrome P450 3A7 (Homo sapiens) (P24462 whole entry, looked up): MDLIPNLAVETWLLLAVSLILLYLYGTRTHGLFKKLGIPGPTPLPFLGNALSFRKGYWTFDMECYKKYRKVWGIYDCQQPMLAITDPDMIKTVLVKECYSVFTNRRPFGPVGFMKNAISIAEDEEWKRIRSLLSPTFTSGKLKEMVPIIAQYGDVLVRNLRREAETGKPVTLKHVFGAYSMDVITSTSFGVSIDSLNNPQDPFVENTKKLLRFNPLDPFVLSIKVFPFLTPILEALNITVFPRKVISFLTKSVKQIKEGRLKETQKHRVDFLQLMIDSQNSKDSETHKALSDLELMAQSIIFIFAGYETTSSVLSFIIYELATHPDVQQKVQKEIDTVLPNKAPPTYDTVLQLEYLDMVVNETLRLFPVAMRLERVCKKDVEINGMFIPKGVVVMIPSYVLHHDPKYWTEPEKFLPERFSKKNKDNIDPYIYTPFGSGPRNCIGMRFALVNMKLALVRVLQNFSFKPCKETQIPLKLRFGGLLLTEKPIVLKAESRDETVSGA

O=C1C2CC=CCC2C(=O)N1SC(Cl)(Cl)Cl (stereo not drawn)
inactive: [1] | [2] | CYP3A5 (gene 1577) | [3] | [4] | [5] | [6] | [7] | [8] | [9] | [10] | [11] | [12] | [13] | [14] | [16] | [17]
active: [15] 20.2 µM
